A short description of this experiment: RPMI8226 myeloma cell viability, profiling panel, resazurin fluorescence, basal, 24 h, PK04 Diversity Set (AID 1180).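 Further: RPMI8826 multiple myeloma cell line at 5000 cells per well; test concentration not given here.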 Particulars: higher = more signal. A general note: The colour change of resazurin is a common sign of viable cells or microbes.
Take `COc1ccc(C(=O)Nc2ccc(CN3C(=O)[C@]4(O[C@H](CC(=O)N(CCO)Cc5ccccc5)[C@@H]([Si](C)(C)c5ccc(OC)cc5)[C@@H]4C)c4ccccc43)cc2)cc1`: the z-score was -1.84. On to `Cc1ccc(S[C@]2(C(=O)NC(C)C)CC(=O)N(Cc3ccccc3)[C@@H]2c2ccc(CO)cc2I)cc1`, for which the z-score is -2.8. In turn, `C=C(CCCC)C(=O)CC[C@@H](OC(C)=O)c1ccc(OCCO)cc1` showed a z-score of -0.894. The value for `COC(=O)[C@@]1(Cc2ccc(F)cc2)[C@H]2c3cc(C(=O)N4CCCC4)n(CCc4c[nH]c5cc(F)ccc45)c3C[C@H]2CN1C(=O)c1ccccc1` was -0.162; that for `C=CCN1C(=O)[C@]2(O[C@H](CCO)[C@@H]([Si](C)(C)c3ccc(OC)cc3)[C@@H]2C)c2cc(N3C(=O)c4ccccc4Oc4ccccc43)ccc21` was -6.28. With `COC(=O)C(CC#Cc1ccc2c(c1)[C@]1(C(=O)N2)[C@H](c2ccc(OCCO)cc2)N2[C@H](c3ccccc3)[C@H](c3ccccc3)OC(=O)[C@H]2[C@@H]1C(N)=O)C(=O)OC`, the z-score was -1.43. Then `CC(C)N1C(=O)[C@@]2(Cc3ccccc31)c1ccccc1C(=O)N(Cc1ccccc1C(F)(F)F)[C@H]2c1ccc(CO)cc1`, with 0.566; and `C=C(C(=O)CC[C@@H](OC(=O)c1ccccc1-c1ccccc1C(=O)O)c1ccc(OCCO)cc1)C(C)C`, with 0.488.

In the case of `COc1ccc(CCNC(=O)[C@@]2(C)c3ccccc3C(=O)N(Cc3ccc(OC(F)(F)F)cc3)[C@H]2c2ccc(CO)cc2)cc1`, the z-score is 1.3. In turn, `[N-]=[N+]=NCc1ccccc1[C@H]1OC(c2ccc(OCCCO)cc2)=N[C@@]1(Cc1ccccc1N=[N+]=[N-])C(=O)O` displayed a z-score of -0.0412. Turning to `CC(C)c1ccc(NN2C(C(O)C3CCCCC3)C=CC3C(=O)N(c4ccccc4)C(=O)C32)cc1` (stereo not given), the z-score is -0.675. Then `CC(CO)N1C(=O)[C@@H]2[C@H]3C(=O)OCC=C[C@H]3OC23C=CCN(c2ccc4ccccc4c2)C(=O)[C@@H]13` (stereo not given in full), with 0.492; and `O=C1O[C@H](c2ccccc2)[C@H](c2ccccc2)N2[C@H]1[C@@H](C(=O)O)[C@]1(C(=O)Nc3ccccc31)[C@H]2c1ccc(OCCO)cc1`, with 1.16. Compound `C=CCNC(=O)[C@@H]1[C@H]2C(=O)O[C@H](c3ccccc3)[C@H](c3ccccc3)N2[C@H](c2ccc(OCCO)cc2)[C@@]12C(=O)N(C(=O)OCCOC)c1ccccc12` came in with a z-score of -0.289. Then `C[C@]1(C(=O)NC2CC2)c2ccccc2C(=O)N(Cc2cc(F)cc(C(F)(F)F)c2)[C@H]1c1ccc(CO)cc1`, with 1.04; and `C=CCNC(=O)[C@@H]1[C@H]2C(=O)O[C@H](c3ccccc3)[C@H](c3ccccc3)N2[C@H](c2ccc(O)cc2)[C@@]12C(=O)Nc1ccc(C#CC3=CCCCC3)cc12`, with -6.25. The value for `Cc1cccc([C@H]2C[C@H]3C(Br)=C[C@@]2(CO)C(=O)[C@]32CO2)c1` was 0.214. In turn, `COc1ccc(CCNC(=O)[C@@]2(c3ccc([N+](=O)[O-])cc3)CC(=O)N(C3CCCCC3)[C@@H]2c2ccc(CO)cc2I)cc1` registered a z-score of -0.593. Consider `C=CC[C@]12N=C(c3ccc(OCCCO)cc3)O[C@H]1c1ccccc1N(CCC)C2=O`, for which the z-score was -0.65.

On to `[N-]=[N+]=Nc1ccccc1C[C@@]1(C(=O)NCc2ccccc2)N=C(c2ccc(OCCCO)cc2)O[C@@H]1c1ccccc1`, for which the z-score was -0.564. Turning to `O=C1O[C@@H](c2ccccc2)[C@@H](c2ccccc2)N2[C@@H](c3ccccc3OCCO)[C@]3(C(=O)Nc4ccc(C#CC5(O)CCCCCC5)cc43)[C@@H](C(=O)N3CCCCCCC3)[C@H]12`, the z-score was -0.186. The compound `C=CC[C@H](O)c1ccc(O)c2ccccc12` displayed a z-score of -1.05. `C=C1C(=O)C=C2CN(C(=O)c3ccccc3)[C@@](Cc3ccc(F)cc3)(C(=O)OC)[C@@H]12` displayed a z-score of -7.28.

`COc1ccc(C(=O)Nc2cccc(CN3C(=O)[C@]4(O[C@H](CC(=O)N(CCO)Cc5ccccc5)[C@@H]([Si](C)(C)c5ccc(OC)cc5)[C@@H]4C)c4ccccc43)c2)cc1` yielded a z-score of -1.52. On to `COC(=O)C1=CC(CCCO)=CC(c2ccc(CN3CCCC3)cc2)N(C)C=C1C(=O)OC` (stereo not given), for which the z-score is 0.154. Compound `[N-]=[N+]=NCc1ccccc1C[C@@]1(C(=O)NCCN2CCOCC2)N=C(c2ccc(OCCCO)cc2)O[C@@H]1c1ccccc1` had a z-score of -1.02. The compound `COC(=O)C(CC#Cc1ccc2c(c1)[C@]1(C(=O)N2)[C@H](C(=O)N2CCCCCCC2)[C@H]2C(=O)O[C@H](c3ccccc3)[C@H](c3ccccc3)N2[C@@H]1c1ccc(OCCO)cc1)C(=O)OC` came in with a z-score of 0.0283.

`CN(C)C(=O)[C@]1(CCS(=O)(=O)c2ccccc2)N=C(c2ccc(OCCCO)cc2)O[C@@H]1c1ccccc1CN=[N+]=[N-]` showed a z-score of -0.0461. In turn, `CC1CC/C=C\[C@H]2OC34C=CCN(CCN5CCOCC5)C(=O)[C@H]3N(C(CO)C(C)C)C(=O)[C@@H]4C2C(=O)O1` (stereo not given in full) registered a z-score of -0.465. For `COc1ccc([Si](C)(C)[C@H]2[C@H](CC(=O)N(CCO)Cc3ccccc3)O[C@@]3(C(=O)N(c4ccccc4)c4ccccc43)[C@@H]2C)cc1`, the z-score is -6.25. Consider `C=CCNC(=O)[C@H]1[C@@H]2C(=O)O[C@@H](c3ccccc3)[C@@H](c3ccccc3)N2[C@@H](c2ccc(O)cc2)[C@]12C(=O)Nc1ccc(C#CCC(C(=O)OC)C(=O)OC)cc12`, for which the z-score was -3.01.

The compound `CC[C@@H]1C=C(C(=O)O)[C@H](c2cccc(Cl)c2)N1S(=O)(=O)c1ccc(C)cc1` displayed a z-score of -1.89.

Consider `C=CCOC(=O)[C@H]1[C@@H]2C(=O)O[C@@H](c3ccccc3)[C@@H](c3ccccc3)N2[C@@H](c2ccc(OCCOC(=O)[C@H]3C[C@H]4C(=O)NCC(=O)N4[C@H]3c3ccc(O)cc3)cc2)[C@]12C(=O)Nc1ccccc12`, for which the z-score came out at 1.72. `OCCCc1cc[n+](Cc2cc3c(cc2Br)OCO3)cc1` had a z-score of 0.275. Turning to `COc1ccc([Si](C)(C)[C@@H]2[C@@H](CC(=O)N(CCO)Cc3ccccc3)O[C@]3(C(=O)N(Cc4cccc(I)c4)c4ccccc43)[C@H]2C)cc1`, the z-score was -2.96.

Values taken from PubChem BioAssay.
